In ChEMBL document CHEMBL4513146, “CO-ADD screening of Karazin Kharkiv National University (Ukraine) compounds”:
Entries with a potency or affinity are not part of this list.

Legend:
Klebsiella pneumoniae = conditions: Concentration 32 ug.mL-1;; ASSAY_TEST Inhibition of Bacterial Growth; detection method Absorption (OD600); MEDIA CAMHB; plate type 384well; NBS; CORNING #3640; time 18 hr
Candida albicans = conditions: Concentration 32 ug.mL-1; ASSAY_TEST Inhibition of Fungal Growth; detection method Absorption (OD530)
Cryptococcus neoformans = conditions: Concentration 32 ug.mL-1; ASSAY_TEST Inhibition of Fungal Growth; detection method Resazurin; Absorption (OD600-OD570); plate type 384well; NBS; CORNING #3640

Structure (SMILES)	Inhibition (Klebsiella pneumoniae) [%]	Inhibition (Candida albicans) [%]	Inhibition (Cryptococcus neoformans) [%]
Cc1ccccc1Oc1nccn2c(=O)n(CC(=O)Nc3cc(F)ccc3F)nc12	13.37	-0.39	-8.18
Cc1ccc(NC(=O)Cn2nc3c(N4CC(C)CC(C)C4)nccn3c2=O)c(F)c1 (stereo not given)	10.72	3.58	-9.98
COc1cccc(Oc2nccn3c(=O)n(CC(=O)NC4CCCCC4)nc23)c1	9.68	-1.29	-8.14
CCN(C(=O)Cn1nc2cc(C)nc(Nc3ccc(C)c(F)c3)n2c1=O)c1ccccc1	13.32	0.56	-6.91
CCc1cccc(NC(=O)Cn2nc3nc(N4CCCCCC4)ccn3c2=O)c1	14.42	0.8	-9.37
CCCCc1ccc(NC(=O)Cn2nc3ccc(C(=O)Nc4ccc(OC)cc4)cn3c2=O)cc1	-3.83	18.36	-8.8
CCOC(=O)c1ccccc1NC(=O)Cn1nc2c(Oc3ccccc3)nccn2c1=O	14.49	0.37	-11.47
CC(C)(C)OC(=O)N1CCC(NC(=O)CCc2nnc3ccc(-c4ccccc4)nn23)CC1	12.09	0.97	-4.02
CCc1ccc(NC(=O)Cn2nc3ccc(SC4CCCCC4)nn3c2=O)cc1	3.55	2.46	-12.68
COc1cccc(CN(c2ccc(F)c(F)c2)S(=O)(=O)c2ccc3nnc(C)n3c2)c1	7.43	1.78	-8.55
CCc1ccc(N(Cc2ccccc2F)S(=O)(=O)c2cccn3c(CC)nnc23)cc1	6.04	4.59	-5.13
O=C(Cn1nc2ccc(SCc3ccc(Cl)cc3)nn2c1=O)NCc1ccc2c(c1)OCO2	-1.27	13.27	-15.83
CCC(Sc1nnc2c(=O)n(-c3ccccc3)ccn12)C(=O)Nc1cc(F)ccc1F (stereo not given)	10.28	0.38	-17.31
CCOc1ccc(NC(=O)Cn2nc3c(SCc4ccc(Cl)cc4)nccn3c2=O)cc1	5.7	17.72	-25.81
COc1cccc(CN(c2ccc(F)c(F)c2)S(=O)(=O)c2cccn3c(C)nnc23)c1	13.94	-0.28	-8.71
CCCCOc1ccc(-c2cc3c4nnc(SCC(=O)Nc5ccccc5F)n4ccn3n2)cc1	-0.1	7.26	-10.98
CCOc1ccc(-n2ccn3c(SCc4cccc(C(F)(F)F)c4)nnc3c2=O)cc1	0.24	0.48	-7.62
CCOc1ccc(NC(=O)Cn2nc3c4cc(-c5ccc(C)cc5)nn4ccn3c2=O)cc1	14.64	1.16	-37.08
Cc1ccc(Sc2ccc3nn(CC(=O)Nc4ccc(F)c(Cl)c4)c(=O)n3n2)cc1	6.66	6.36	-7.28
Cc1cccc(NC(=O)c2ccc3nnc(SCC(=O)Nc4ccc(Br)cc4)n3c2)c1	7.72	7.81	-6.93

Structure (SMILES)	Inhibition (Klebsiella pneumoniae) [%]	Inhibition (Candida albicans) [%]	Inhibition (Cryptococcus neoformans) [%]
COc1ccccc1-n1ccn2c(SCC(=O)NCc3ccc(Cl)cc3)nnc2c1=O	9.61	4.77	-6.31
COc1cccc(-n2ccn3c(SCC(=O)NCc4ccco4)nnc3c2=O)c1	16.06	4.76	-13.76
COc1ccc(-c2cc3c4nn(CC(=O)Nc5ccc(OC)cc5OC)c(=O)n4ccn3n2)cc1	12.55	0.69	-8.54
COc1ccc(-n2ccn3c(SCC(=O)N4CCN(c5ccccc5F)CC4)nnc3c2=O)cc1	15.6	2.59	-14.55
O=C(Cn1nc2c3c4c(sc3ncn2c1=O)CCCC4)N1CCc2ccccc2C1	9.79	4.18	-11.61
Cc1cc(C)cc(N(Cc2cc(F)cc(F)c2)S(=O)(=O)c2cccn3c(C)nnc23)c1	11.7	0.35	-11.73
COc1ccc(C)cc1NC(=O)Cn1nc2c3cc(-c4ccc(C)c(C)c4)nn3ccn2c1=O	11.68	0.52	-9.82
Cc1cccc(-c2nc(CSc3nc4ccccc4n4c(C)nnc34)c(C)o2)c1	10.71	3.22	-23.71
COc1ccc(NC(=O)Cn2nc3c4cc(-c5ccc(C)c(C)c5)nn4ccn3c2=O)cc1OC	13.24	0.2	-30.03
CCCc1nnc2c(=O)n(CC(=O)Nc3cccc(Br)c3)c3ccccc3n12	0.59	0.12	-38.92
O=c1c2nnc(SCc3ccccc3F)n2ccn1-c1ccc(F)cc1	-2.87	2.17	-5.92
COC(=O)c1cccc(NC(=O)Cn2nc3c(N4CCC(C)CC4)nccn3c2=O)c1	5.33	2.15	-12.99
COc1ccc(-c2cc3c4nn(CC(=O)Nc5ccccc5)c(=O)n4ccn3n2)cc1	8.66	6.28	-7.06
Cc1ccc(C)c(Cn2nc3n(CCC(C)C)c(=O)c4sccc4n3c2=O)c1	11.36	0.71	-24.6
O=c1n(Cc2nc(-c3ccc(Br)cc3)no2)nc2ccc(-c3ccccc3)nn12	7.97	1.04	-15.1
Cc1nnc2ccc(S(=O)(=O)N(Cc3ccccc3F)c3ccc(Cl)cc3)cn12	-3.84	0.4	-8.97
C=Cc1ccc(CN(c2cccc(F)c2)S(=O)(=O)c2ccc3nnc(C)n3c2)cc1	2.09	1.51	-6.84
CCOC(=O)c1ccc(NC(=O)Cn2nc3ccc(SCc4ccc(Cl)cc4)nn3c2=O)cc1	5.68	34.69	-19.64
Cc1ccc(C)c(-c2cc3c4nnc(CCC(=O)NCCc5ccc(Cl)cc5)n4ccn3n2)c1	12.88	1.56	-40.65
Cc1ccc(Oc2nccn3c(=O)n(CC(=O)Nc4ccc(Br)cc4F)nc23)cc1	2.41	2.18	-6.11

Structure (SMILES)	Inhibition (Klebsiella pneumoniae) [%]	Inhibition (Candida albicans) [%]	Inhibition (Cryptococcus neoformans) [%]
CCc1ccc(NC(=O)Cn2nc3c4cc(-c5ccc(C)c(C)c5)nn4ccn3c2=O)cc1	5.45	21.77	-12.06
COc1ccc(CCn2c(=O)c3sccc3n3c(=O)n(Cc4ccc(F)cc4)nc23)cc1OC	6.56	11.53	-31.44
CCc1ccc(N(Cc2cccc(F)c2)S(=O)(=O)c2cccn3c(C)nnc23)cc1	8.24	0.68	-10.22
O=C(Cn1nc2c3cc(-c4ccc(F)cc4)nn3ccn2c1=O)Nc1ccc2c(c1)OCCO2	11.81	2.29	-25.22
Cc1ccc(NC(=O)Cn2c(=O)c3nnc(C(C)C)n3c3ccccc32)c(C)c1	5.02	1.04	-15.61
CCc1nnc2c(S(=O)(=O)N(Cc3cccc(OC)c3)c3ccc(F)cc3)cccn12	-0.6	3.42	-6.42
COc1ccc(NC(=O)Cn2nc3c(Oc4ccccc4)nccn3c2=O)cc1	8.21	3.81	-6.99
O=C(CSc1nnc2c(=O)n(-c3ccccc3)ccn12)Nc1cccc(Cl)c1	1.21	-0.19	-20.21
O=c1n(Cc2cccc(Cl)c2)nc2ccc(-c3ccccc3)nn12	19.54	2.36	-20.37
CC(C)Sc1ccc2nn(CC(=O)Nc3ccc(Br)cc3F)c(=O)n2n1	15.2	-0.59	-7.06
Cc1ccc(-c2cc3c4nnc(CCC(=O)NCc5ccc(C(F)(F)F)cc5)n4ccn3n2)cc1C	10.93	3.64	-31.79
CCOC(=O)c1ccccc1NC(=O)Cn1nc2c3cc(-c4ccc(Cl)cc4)nn3ccn2c1=O	14.78	2.98	-20.88
CCCCn1c(=O)c2sccc2n2c(=O)n(CC(=O)N(C)c3ccccc3)nc12	-1.65	-0.48	-15.83
Cc1c(Cl)cccc1-n1ccn2c(=O)n(Cc3c(F)cccc3Cl)nc2c1=O	1.26	11.96	-12.75
O=C(CSc1nnc2c3cc(-c4ccc(F)cc4)nn3ccn12)NCc1ccc(Cl)cc1	0.77	7.94	-17.49
Cc1nnc2ccc(S(=O)(=O)N(Cc3ccc(F)cc3)c3ccc(Cl)cc3)cn12	9.19	1.14	-10.26
Cc1nnc2ccc(S(=O)(=O)N(Cc3ccc(F)cc3)c3ccc4c(c3)OCO4)cn12	13.79	1.73	-7.24
COc1ccc(-c2cc3c4nnc(SCC(=O)Nc5cc(F)ccc5C)n4ccn3n2)cc1	-19.37	1.81	-16.34
Cc1cc(C)cc(N(Cc2cccc(Cl)c2)S(=O)(=O)c2cccn3cnnc23)c1	9.53	1.12	-7.68
COc1ccc(-c2cc3c4nn(CC(=O)Nc5ccc(OC)c(Cl)c5)c(=O)n4ccn3n2)cc1	-0.45	32.01	-18.43
